This is part of a sample that, as a whole, favours compounds with a hit. Of some 83,000 tested, about 20% had one in any assay.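 Cells were grown in 96-well plates and exposed to the test compound at a single concentration for 48 hours; results are reported as percent growth, with values below 10 considered active.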 Unmarked numbers belong to inactive results. Active and inactive are the calls of the source.

For 39 molecules, growth results are on record in PubChem BioAssay (NCI).

In the test the test system is MDA-MB-468 breast. Put plainly: NCI-60 one-dose screen, 48 h (100 = growth as untreated, 0 = no growth, -100 = all killed). As to conditions: 10 µM unless noted.
Turning to `Cn1cc(-c2csc(-c3ccc(Cl)cc3)n2)c2cccnc21`, the growth was -69.1% [100 µM] (active). Regarding `CCC(C)(C)c1ccc(OCCCCCCN2CCN(c3ccc(C)c(Cl)c3)CC2)cc1`, the growth was 47.1%. The value for `CC(=O)[C@H]1CC[C@H]2[C@@H]3CCC4=CC(=O)C=C[C@]4(C)[C@H]3CC[C@]12C` was 87.5%; that for `O=C1/C=C/[C@@H](O)[C@@H]2C[C@@H](O)C[C@H]2/C=C/CCC[C@@H](O)CCO1` was -17% (active). To `C=C(C=O)[C@@H]1CC[C@]2(C(=O)O)CC[C@]3(C)C(CC[C@@H]4[C@@](C)(CCC#N)[C@H](C(=C)C=O)CC[C@]43C)[C@@H]12` (some centres undefined) belongs 79.8%; to `COc1cc(C(=O)/C=C/c2cccnc2Nc2ccc(Cl)cc2)cc(OC)c1OC`, -80.1% (active); to `COc1cc2c3c(n(CCCN4CCCCC4)c(=O)c2cc1OC)-c1cc2c(cc1C3=O)OCO2`, -84% (active). The value for `COc1ccc(/C(C#N)=C/c2ccccc2OC)cc1` was -14% (active). Regarding `CC[C@H](CC[C@@H](C)[C@H]1CC[C@H]2[C@@H]3CC=C4C[C@@H](OCCc5nn[nH]n5)CC[C@]4(C)[C@H]3CC[C@]12C)C(C)C`, the growth was 118%.

On to `COC(=O)C(Cc1ccccc1)NC(=O)NC(=O)NC(=O)CI` (centres undefined), for which the growth is 82.8%. The value for `CCC1(c2ccccc2)Oc2ccccc2-n2c(C#N)c3ccccc3c2C1=O` (centres undefined) was 104%. To `O=C(NCCCCCCCNC(=O)OCc1ccc2c(Cl)cc(Cl)c(O)c2n1)OCc1ccc2c(Cl)cc(Cl)c(O)c2n1` belongs -57.3% (active); to `O=C(O)c1ccccc1Oc1cc(-c2ccco2)nc(OCCN2CCOCC2)n1`, 105%. The value for `CCOc1ncc([N+](=O)[O-])c(OCC)n1` was 115%; that for `CC(C)(O)CCl` was 103%; that for `COc1c(O)cc2oc3cc(O)c(CC=C(C)C)c(O)c3c(=O)c2c1C/C=C(\C)CCC=C(C)C` was 82.1%. Turning to `O=S(=O)(NCCCNc1nccc(-c2[nH]c(-c3ccccc3)nc2-c2ccc(Cl)c(O)c2)n1)c1ccc(Br)cc1`, the growth is 25.9%. To `O=c1oc2cc(OS(=O)(=O)c3ccccc3)c(Cl)cc2c2c1CCCCCC2` belongs 62.2%; to `COc1cc(C(=O)N2CCN(c3cc4c(cc3F)c(=O)c(C(=O)NO)cn4C3CC3)CC2)cc(OC)c1OC`, 95.8%; to `O=C1COCCN1c1ccc(NCc2cn(Cc3ccc(F)cc3)c3ccccc23)cc1`, -66.9% (active).

Take `CC(C)(C)c1cc(C(=O)Nc2ccccc2C(=O)NCCN)cc(C(C)(C)C)c1`: the growth is -76.7% (active). The value for `COc1ccc(/C=c2\nc3n(-c4ccccc4)c4nc5c6c(sc5c(=N)n4n-3c2=O)CCCC6)cc1` was 90.1%; that for `O=C1NCc2ccc3c(-c4cccc(Cl)c4)c[nH]c3c21` was 26.5%; that for `CN(C)CCn1c(=O)c2ccccc2n2nc3ccccc3c12` was 105%. To `CCc1ccccc1NC(=O)c1sc2nc3c(cc2c1N)C(=O)CCC3` belongs 43.3%. To `N#C/C(=C\c1ccc(-c2ccc(Br)cc2)o1)c1nc(-c2ccco2)cs1` belongs -26.8% (active); to `CN(C)CCCn1c2c(c3ccc(N4CCNCC4)cc3c1=O)C(=O)c1ccccc1-2`, -17.2% (active). For `O=c1[nH]c(N2CCOCC2)nc2scc(-c3ccccc3)c12`, the growth was 86.2%. To `C=C1CC[C@@H]2[C@](C)(COC(C)=O)[C@H](OC(C)=O)CC[C@@]2(C)[C@@H]1CC(Nc1ccc(S(=O)(=O)Nc2ncccn2)cc1)C1=CCOC1=O` (some centres undefined) belongs -54% (active); to `CCn1cc(C(=O)O)c(=O)c2cc(F)c(N3CCN(CC(=O)Nc4ccccc4)C(C)C3)c(F)c21` (centres undefined), 92.6%. The value for `C#Cc1ccc(-n2c(/C=C/c3ccc(O)cc3)nc3ncccc3c2=O)cc1` was -10.6% (active); that for `O=C(CCCl)OCCOc1ccccc1` was 107%. The value for `Cc1cc(=O)n(Nc2ccccc2)c(O)c1C#N` was 108%; that for `COc1cccc(/C=C/C(=O)c2cc3c(N)c(C(=O)Nc4ccccc4C)sc3nc2C)c1` was 16.7%.

Consider `O=C(COc1cc(O)c2c(=O)cc(-c3ccccc3)oc2c1)Nc1ccccc1`, for which the growth was 103%. For the molecule `COc1cc(-c2n/c(=C\c3c(O)[nH]c4ccc(Cl)cc34)cc3c2=Nc2ccccc2-3)ccc1F`, the growth was -7.14% (active). The value for `COc1ccc(/C(C)=C(\c2ccc(Cl)cc2)c2ccc(OCCCN(C)C)cc2)cc1` was 82.7%; that for `COC(=O)c1cc(-c2cccs2)c(C#N)c(N)c1C#N` was 80.8%. On to `COc1ccc2c(c1)Oc1nc(N)c(C#N)c(N)c1C2Sc1ccc(SC)cc1` (centres undefined), for which the growth was -40.8% (active).
